Assay outcomes from PubChem.
In the library only some 7.9% were active in any assay of this set; here they are far more common.
HT1080-NT tox = kills 2HG-producing HT-1080-NT fibrosarcoma cells | Potency, µM (doses to about 46.1 µM), for the others: at the highest dose activity, negative = less viability, usual class: cytotoxic | AID 686970 | 1.6% of 360,000 active | HT-1080-NT fibrosarcoma viability, CellTiter-Glo ATP luminescence, 48 h;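 also: NT is the 2HG producing partner of a matched IDH1 knockdown line; 0% = DMSO-treated cells and -100% = media-only wells without cells; nearly all actives have a fitted effect of over 55% in size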
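HT-1080-NT fibrosarcoma cells (2HG-overproducing), 750 cells/well in RPMI with 5% FBS, dosed after 2 h and incubated 48 h at 37C. CellTiter-Glo luminescence normalized to DMSO and no-cell wells; concentration-response curves fitted and classed.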
HT1080 IDH1KD tx = toxicity to HT-1080 IDH1 knockdown cells (counter line); HT-1080 IDH1 knockdown viability, ATP luminescence, 48 h; Potency, µM (highest dose often 46.1 µM), for the others: at the highest dose activity, negative = toxicity, actives largely listed as cytotoxic; 2% of 360,000 active; AID 686971;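 also: 0% = DMSO wells and -100% = cell-free medium wells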
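Assay cells: HT-1080 with IDH1 knockdown, 750 per well, RPMI/5% FBS. Exposure: 48 h at 37 °C following 2 h pre-incubation. Read: CellTiter-Glo luminescence; fitted concentration-response, curve class assigned.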
MCF10A rereplic = inducers of DNA re-replication in MCF 10A breast cells. MCF 10A DNA re-replication, Hoechst nuclear intensity, 48 h. Potency, µM (doses to about 46.1 µM), for inactives: top-dose activity, positive = re-replication, actives largely listed as activators. 2.9% of 350,000 active. AID 624296; also: % of control where 0% means no effect; nearly all actives have a fitted effect of over 50% in size
KB-V1 MDR tox = kills drug-selected multidrug resistant KB-V1 cells; AID 1347076; Potency, µM (doses to about 46.1 µM), usual class: cytotoxic; KB-V1 MDR cells viability, CellTiter-Glo, 72 h; 3.4% of 400,000 active; also: % is scaled to controls: 0 for no effect and ±100 for the full control effect; nearly all actives have a fitted effect of over 60% in size
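Following 72 h at 37 degrees C with compound, KB-V1 cell viability was read by CellTiter-Glo luminescence, medium being phenol-red-free DMEM plus 10% FBS; concentration-response parameters came from normalized, curve-fitted qHTS data.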
KB-3-1 cytotox = KB-3-1 parental cell cytotoxicity. Potency, µM (doses to about 46.1 µM), most hits filed as cytotoxic. KB-3-1 viability, CellTiter-Glo ATP luminescence, 72 h. AID 1347075. 1.4% of 400,000 active; also: % is scaled to controls: 0 for no effect and ±100 for the full control effect; nearly all actives have a fitted effect of over 60% in size
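KB-3-1 cells, DMEM (no phenol red) + 10% FBS; compound by pin transfer, 72 h, 37 °C. Readout: CellTiter-Glo luminescence after 10 min. Data normalized, curve-fitted.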
SW480 rerep = DNA re-replication induction in SW480 cells; SW480 DNA re-replication, Hoechst DNA content imaging, 48 h; Potency, µM (highest dose often 46.1 µM), inactives show top-dose re-replication activation, hits mostly activators; 1.8% of 340,000 active; also: % of control where 0% means no effect; nearly all actives have a fitted effect of over 55% in size
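Per well, 250 cells were exposed to pinned compound for 48 hr. Nuclear DNA was visualised with Hoechst (40 min, 37 C) and total object intensity recorded by fluorescence scanning.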
* = called active by the depositor; i = inactive; ? = inconclusive; / = no result given; ! = not active in a repeat; [ ] = dose if it differs, or a comment. Calls follow the shape of the dose curve; as a rule, active = well fitted curve in the direction sought with a large enough effect; inconclusive = small, poorly fitted or top-dose-only effect, or another doubt; inactive = no such curve, though single readings can be large; an effect the other way counts as inactive or inconclusive. Potency is read from the fitted curve at half-maximal effect.

SMILES	HT1080-NT tox	HT1080 IDH1KD tx	MCF10A rereplic	KB-V1 MDR tox	KB-3-1 cytotox	SW480 rerep
Cc1cc(Nc2nc3ccccc3c3nnc(C)n23)ccc1Br	/	/	/	i	i	/
CCCn1c(=N)c(C(=O)NCc2ccc3c(c2)OCO3)cc2c(=O)n3cccc(C)c3nc21	-2.1%	-3.4%	0.3%	i	i	-1.8%
O=C(COc1ccc(S(=O)(=O)N2CCCC2)cc1Cl)NCc1ccc2c(c1)OCO2	-1.1%	-0.5%	6.5%	i	i	-1.3%
COC(=O)CCCCC(=O)OC	-2.4%	3.2%	-13.9%	i	i	-45.8%
CCN(CC)C(=O)CSc1nc2c(sc(=S)n2-c2ccccc2)c(=O)n1-c1ccc(OC)cc1OC	-9.0%	-2.9%	16.2%	i	i	-4.5%
O=C(CSc1nnnn1C1CCCCC1)NNC(=O)c1ccco1	0.5%	8.5%	-5.2%	?	i	-2.1%
Cc1cc2nc(C(C)(C)C)c(Cc3ccsc3)n2c(C)c1Br	29.1µM*	?	/	i	i	/
Cc1cc(C=O)c(C)n1-c1ccc(N2CCOCC2)cc1	-2.3%	-10.1%	1.0%	i	i	-2.6%
C[C@@H]1CCCCO[C@@H](CN(C)C(=O)Nc2ccc3c(c2)OCO3)[C@@H](C)CN([C@H](C)CO)C(=O)c2cc(N(C)C)ccc2O1	7.1%	3.4%	/	i	i	/
CCN(CC)CCNCC1C(=O)O[C@@H]2C[C@@]3(C)CCC[C@H](C)C3=C[C@H]12 (some centres undefined)	?	16.4µM*	?	?	?	13.8%
Cc1nc2ccccc2c(=O)n1Cc1ccco1	5.2%	-1.1%	-0.2%	i	i	2.3%
Clc1ccc(-c2csc3ncnc(N4CCc5ccccc5C4)c23)cc1	-2.8%	-9.8%	?	16.4µM*	i	-8.7%
COC(C(=O)NC1CCCCCCC1)c1ccccc1 (centres undefined)	1.4%	0.9%	0.1%	18.4µM*	i	-72.2%
c1ccc(-c2nnc3sc(-c4cc5ccccc5o4)nn23)cc1	17.8%	?	18.4µM*	i	i	?
CC(=O)c1cc(-c2ccccc2)n(CCC(=O)NC2CCCCCCC2)c1C	?	-27.0%	?	i	i	?
CC(=O)C12OC1CC1C3CCC4=CC(=O)CCC4(C)C3CCC12C (centres undefined)	22.1%	0.4%	-0.2%	i	i	-3.6%
COc1ccc(C(=O)CC2(O)C(=O)N(Cc3ccccc3Cl)c3ccccc32)cc1 (centres undefined)	/	/	/	18.4µM*	?	/
CCc1ccc(NC(=O)c2c(C(=O)Nc3ccccc3)sc3nc(C)cc(=O)n23)cc1	?	-12.9%	18.4µM*	i	i	-37.2%
CCN(CC)c1cc(C)c(/C=C/c2ccnc3ccccc23)cc1C	/	/	/	?	11.6µM*	/
CC(=O)Nc1ccc(SCC(=O)N(CCC#N)c2ccc(C)cc2)cc1	-0.1%	6.9%	5.3%	i	i	-1.6%
O=C(c1cccs1)N1CCN(C(=O)c2cccs2)C1=S	?	20.6µM*	5.8µM*	2.91µM*	14.6µM*	16.4µM*
COC(=O)CNC(c1ccccc1)c1cc(Br)ccc1NS(=O)(=O)c1ccccc1 (centres undefined)	12.7%	17.6%	-7.2%	i	i	-0.6%
Cc1ccccc1-n1c(=O)cc(N2CCN(Cc3ccccc3)CC2)[nH]c1=O	2.4%	5.2%	-2.9%	i	i	2.4%
Cc1ccc(S(=O)(=O)NNC(=O)c2ccc(O)cc2)cc1	11.0%	6.2%	1.8%	i	i	-8.0%
O=C(N/N=C\C=C\c1ccco1)c1cc(-c2ccc3ccccc3c2)n[nH]1	-19.6%	-8.2%	7.31µM*	i	i	17.1%
SMILES	HT1080-NT tox	HT1080 IDH1KD tx	MCF10A rereplic	KB-V1 MDR tox	KB-3-1 cytotox	SW480 rerep
CCOC(=O)c1c(NC(C)=O)sc2c1CCC(C=O)=C2Sc1ccccc1	14.1µM*	7.08µM*	-5.0%	?	i	1.5%
Cc1ccc(-c2cc(-c3ccc(C)cc3O)[nH]n2)cc1	-4.4%	3.0%	-1.3%	i	i	0.4%
COc1cc(C2C(C#N)=C(C)NC3=C2C(=O)c2ccccc23)cc(OC)c1OC (centres undefined)	0.891µM*	0.794µM*	3.4%	?	2.06µM*	-4.6%
O=C(c1ccc2nc(-c3ccco3)c(-c3ccco3)nc2c1)N1CCN(c2ccccc2)CC1	-9.6%	?	16.4µM*	23.1µM*	i	?
COc1ccc(OC)c(S(=O)(=O)NCCOC23CC4CC(CC(C4)C2)C3)c1	3.7%	8.1%	?	i	i	?
COc1cccc(C2CC(c3cccc(NS(C)(=O)=O)c3)=NN2C(=O)c2ccccc2)c1OC (centres undefined)	0.9%	-3.9%	12.8%	13µM*	i	?
C/C(=N\NC(=O)Cc1c[nH]c2ccccc12)c1ccc2ccccc2c1	?	16.4µM*	?	?	i	-1.1%
CN(C)/C=N/S(=O)(=O)c1cccn1-c1ncc(C(F)(F)F)cc1Cl	8.8%	15.5%	-3.7%	i	i	-0.1%
COc1ccc(-c2nc(C#N)c(N3CCc4ccccc4C3)o2)cc1OC	?	-10.4%	?	2.06µM*	i	7.5%
CCOC(=O)C1=CN(Cc2cccc(F)c2)S(=O)(=O)NC1CCc1ccccc1 (centres undefined)	?	?	14.6µM*	i	i	52.0%
CCOc1ccc(C(=O)CC(=O)C(=O)NCCc2ccc(OC)c(OC)c2)cc1	-3.8%	-7.3%	14.1%	7.31µM*	i	?
CC(C)(C)n1nc(-c2ccc(F)cc2)c2c(N)ncnc21	?	?	6.2%	i	i	6.1%
CO/N=C(/CNC(=O)c1ccccc1Cl)c1ccc(Cl)cc1	0.0%	-13.7%	-1.5%	23.1µM*	i	-73.0%
CC(=O)N1CCN(C(=O)c2ccc(S(=O)(=O)Nc3ccccc3F)cc2)CC1	-4.3%	-0.5%	14.3%	?	i	-12.6%
O=C(/C=C/c1ccco1)NC(=S)Nc1nc(-c2ccc3ccccc3c2)cs1	?	?	1.16µM*	5.17µM*	4.61µM*	?
O=C(c1ccco1)N1CCN(C(=O)c2ccc(COc3ccc4c(c3)CCC4)o2)CC1	-2.0%	-15.4%	3.4%	16.4µM*	i	-1.6%
C=C(C)c1cccc(C(C)(C)NC(=O)Nc2cc(C)ccc2OC)c1	-1.5%	-0.8%	12.3%	8.2µM*	i	5.7%
CNC(=O)NC(=O)CSc1cccc(C(F)(F)F)c1	10.1%	-20.0%	20.6µM*	i	i	11.0%
COc1cc(C(=O)N=c2sccn2C)c([N+](=O)[O-])cc1OC	12.4%	-1.4%	0.1%	i	i	-14.6%
Cc1ccc(-c2nc(N3CCOCC3)sc2C(=O)N2CCOCC2)cc1	12.3%	2.6%	0.3%	i	i	-6.5%
CCOC(=O)c1cccc2c1N[C@@H](c1ccc(F)cc1)[C@H]1CC=C[C@@H]21	/	/	/	i	i	/
